Seven compounds from PubChem BioAssay (EPA / NIEHS) can be followed below.

Records with an inconclusive call do not appear. Calls of active or inactive are those of the source. Rule for the calls, unless noted: active = hit-call score of the fitted dose curve at least 0.9, where 1 is the maximum; inactive = score below 0.9.

The target in test [1] is Paired box protein Pax-6 (Homo sapiens) (UniProt P26367). The test is described as follows: ATG_Pax6_CIS: Attagene CIS-FACTORIAL HepG2 Assay for human Paired Box 6 (PAX6) (AID 2282956). The settings on record: HepG2 CIS-FACTORIAL PAX6 reporter transcription, RNA readout; actives raise or lower the signal. In short, it runs like this:
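DMSO-referenced bidirectional fits of reporter mRNA fluorescence; HepG2 with transient cis-promoter MRTUs, 24 h post-dose, RT-PCR plus capillary electrophoresis detection.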

Test [2] in a line: ATG_PXRE_CIS: Attagene CIS-FACTORIAL HepG2 Assay for human Pregnane X Receptor Element (PXRE) (AID 2282957). The settings on record: HepG2 Attagene CIS-FACTORIAL PXRE reporter, mRNA; actives raise or lower the signal. In outline:
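Using HepG2 transfected with multiple reporter transcription units, endogenous factor-driven transcription was scored as reporter mRNA after 24 h exposure.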

Test [3] in a line: ATG_PPRE_CIS: Attagene CIS-FACTORIAL HepG2 Assay for human Peroxisome Proliferator-activated Response Element (PPRE) (AID 2282958). The settings on record: HepG2 PPRE cis-element reporter, Attagene transcription factor profiling; actives raise or lower the signal. In short, it runs like this: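 After human HepG2 hepatoma cells were transiently transfected with cis-promoter reporter constructs, they were exposed to test chemicals for 24 hours. Reporter RNA was then reverse-transcribed, PCR-amplified, FAM-labeled, HpaI-digested and quantified by capillary electrophoresis.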

Test [4] is described as follows: ATG_RORE_CIS: Attagene CIS-FACTORIAL HepG2 Assay for human RAR-related Orphan Receptor Element (RORE) (AID 2282959). The settings on record: HepG2 Attagene cis-factorial RORE reporter, mRNA; actives raise or lower the signal. In outline:
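Measured here: transcript induction of a cis-regulated reporter in HepG2 cells transiently transfected via FuGene 6. After 24 h, RNA was processed by RT-PCR and fluorescent capillary electrophoresis; DMSO defined baseline activity.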

A short description of test [5]: ATG_Sox_CIS: Attagene CIS-FACTORIAL HepG2 Assay for human SRY-box transcription factor (SOX) (AID 2282960). The settings on record: HepG2 Attagene cis-factorial SOX reporter, mRNA; actives raise or lower the signal. In short, it runs like this:
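Using transiently transfected HepG2 cells, reporter transcription driven by cis elements was assessed 24 h after dosing. Signal was fluorescence of capillary-separated RT-PCR products, with DMSO defining baseline activity.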

Test [6] concerns the target Transcription factor Sp1 (Homo sapiens) (UniProt P08047). Briefly: ATG_Sp1_CIS: Attagene CIS-FACTORIAL HepG2 Assay for human Specificity Protein 1 (Sp1) (AID 2282961). The settings on record: HepG2 Sp1 cis-reporter transcription, actives raise or lower the signal. In short, it runs like this:
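After transient transfection of HepG2 cells with cis-promoter reporter units and 24 h chemical treatment, reporter transcripts were quantified by RT-PCR and capillary electrophoresis fluorescence. Gain- and loss-of-signal fitted against DMSO.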

Test [7] is described as follows: ATG_SREBP_CIS: Attagene CIS-FACTORIAL HepG2 Assay for human Sterol Regulatory Element Binding (SREBP) (AID 2282962). The settings on record: HepG2 Attagene cis-factorial SREBP reporter, mRNA; actives raise or lower the signal. In short, it runs like this: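 In this cis-format assay, HepG2 liver cells express reporters controlled by promoter elements responsive to native transcription factors. Exposure lasts 24 h; reporter mRNA fluorescence from capillary electrophoresis gives the signal, fitted bidirectionally against DMSO.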

Test [8] deals with Signal transducer and activator of transcription 3 (Homo sapiens) (UniProt P40763). Briefly: ATG_STAT3_CIS: Attagene CIS-FACTORIAL HepG2 Assay for human Signal Transducer and Activator of Transcription 3 (STAT3) (AID 2282963). The settings on record: HepG2, Attagene cis-factorial STAT3 reporter transcription; actives raise or lower the signal. In short, it runs like this:
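Cis-factorial format: endogenous transcription factors in HepG2 drive transfected reporter units. After 24 h treatment, reporter RNA was reverse-transcribed, amplified, FAM-labelled and HpaI-digested before CE analysis; activity scored in both directions against DMSO.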

Test [9] is described as follows: ATG_TA_CIS: Attagene CIS-FACTORIAL HepG2 Assay for human TA Basal Promoter (AID 2282964). The settings on record: HepG2 Attagene CIS-factorial TA basal promoter reporter; actives raise or lower the signal. In short, it runs like this: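 Fluorescence from labelled RT-PCR reporter fragments, separated by capillary electrophoresis, gives the signal. Cells: HepG2 transiently carrying multiple reporter units, 24 h chemical dosing. Gain or loss relative to DMSO.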

Test [10] is described as follows: ATG_TCF_b_cat_CIS: Attagene CIS-FACTORIAL HepG2 Assay for human T-Cell-Factor with beta-catenin (TCF/b-cat) (AID 2282965). The settings on record: HepG2 TCF/beta-catenin cis-reporter transcription, actives raise or lower the signal. In outline:
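Measured: reporter mRNA in HepG2 transiently transfected with cis-promoter reporter units, 24 h after chemical addition. Fitting was bidirectional, DMSO as negative control.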

Test [11] is described as follows: ATG_TAL_CIS: Attagene CIS-FACTORIAL HepG2 Assay for human TAL Basal Promoter (AID 2282966).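 Note: background control endpoint measuring basal TAL promoter reporter mRNA not a specific factor.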 The settings on record: HepG2 Attagene cis-factorial TAL promoter reporter; actives raise or lower the signal. In outline:
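After 24 hours of chemical exposure, transfected HepG2 cells yielded RNA that was converted to 6-FAM-labelled, HpaI-digested reporter fragments for capillary electrophoresis. Values derive from bidirectional fitting against DMSO controls.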

The nature of test [12]: ATG_TGFb_CIS: Attagene CIS-FACTORIAL HepG2 Assay for human Transforming Growth Factor (TGF) (AID 2282967). The settings on record: HepG2 Attagene CIS TGFb reporter, mRNA transcription; actives raise or lower the signal. In outline:
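Bidirectional fitting relative to DMSO gave the endpoint. Underlying data: reporter mRNA from HepG2 cells carrying transiently transfected cis-regulated reporter constructs, harvested 24 h after dosing and analyzed by RT-PCR and capillary electrophoresis.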

Test [13] in a line: ATG_VDRE_CIS: Attagene CIS-FACTORIAL HepG2 Assay for human Vitamin D Receptor Element (VDRE) (AID 2282968). The settings on record: HepG2 VDRE cis-reporter transcription, actives raise or lower the signal. In outline: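 Measures endogenous factor activity through cis-element-driven reporter transcripts in transiently transfected HepG2. Cells are treated 24 h; reporter mRNA is quantified by RT-PCR and capillary electrophoresis; fitting is bidirectional.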

Test [14] addresses Nuclear receptor subfamily 1 group I member 3 (Homo sapiens) (UniProt Q14994). The test is described as follows: ATG_CAR_TRANS: Attagene TRANS-FACTORIAL HepG2 Assay for human Constitutive Androstane Receptor (CAR) (AID 2282969; active = hit-call score of the fitted dose curve at least 0.9, where 1 is the maximum;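 note: activators raise reporter mRNA above DMSO so AC50 marks induction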). The settings on record: HepG2 Attagene TRANS-FACTORIAL CAR reporter. In outline:
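Signal is reporter mRNA induction relative to DMSO, measured 24 h after dosing by RT-PCR with fluorescent primer extension and capillary electrophoresis. Human HepG2 liver cells carried transiently transfected chimeric NR-Gal4/GAL4-UAS reporter constructs.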

For test [15], the target named is Estrogen receptor (Homo sapiens) (UniProt P03372). Briefly: ATG_ERa_TRANS: Attagene TRANS-FACTORIAL HepG2 Assay for human Estrogen Receptor alpha (ERa) (AID 2282970; active = hit-call score of the fitted dose curve at least 0.9, where 1 is the maximum). The settings on record: HepG2 Attagene TRANS ERa GAL4 reporter, mRNA. In outline: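 Liver-derived HepG2 cells expressing chimeric nuclear receptor-Gal4 proteins from transient transfection were exposed for 24 hours. Gain of reporter mRNA signal versus DMSO, read by capillary electrophoresis of FAM-labelled PCR products, was recorded.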
Estrogen receptor (Homo sapiens), sequence (P03372 whole entry, looked up, the tested form may be a part): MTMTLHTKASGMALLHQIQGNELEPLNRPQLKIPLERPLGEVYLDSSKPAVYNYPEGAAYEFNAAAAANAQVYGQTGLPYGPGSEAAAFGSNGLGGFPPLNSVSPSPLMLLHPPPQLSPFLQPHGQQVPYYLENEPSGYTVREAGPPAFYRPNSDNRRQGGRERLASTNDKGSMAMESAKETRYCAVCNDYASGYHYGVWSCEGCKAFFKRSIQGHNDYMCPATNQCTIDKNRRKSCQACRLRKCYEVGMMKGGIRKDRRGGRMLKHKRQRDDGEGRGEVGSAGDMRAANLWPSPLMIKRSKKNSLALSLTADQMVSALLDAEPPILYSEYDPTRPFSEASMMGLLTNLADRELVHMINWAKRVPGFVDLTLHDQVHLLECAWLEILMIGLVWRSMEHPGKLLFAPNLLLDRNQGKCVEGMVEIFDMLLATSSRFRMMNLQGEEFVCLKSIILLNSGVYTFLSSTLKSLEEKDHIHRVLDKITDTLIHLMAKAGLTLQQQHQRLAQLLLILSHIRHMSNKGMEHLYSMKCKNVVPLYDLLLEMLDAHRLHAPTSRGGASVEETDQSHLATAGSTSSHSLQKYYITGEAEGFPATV

In test [16] the target is X-box-binding protein 1 (Homo sapiens) (UniProt P17861). Briefly: ATG_Xbp1_CIS: Attagene CIS-FACTORIAL HepG2 Assay for human X-box Binding Protein 1 (XBP1) (AID 2282972). The settings on record: HepG2 XBP1 cis-element reporter, Attagene multiplex; actives raise or lower the signal. In outline: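 Changes in reporter transcript abundance, read by RT-PCR and capillary electrophoresis, reflect endogenous transcription factor activity. Transfected HepG2 cells received compound for 24 hours; DMSO defined baseline for bidirectional analysis.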
X-box-binding protein 1 (Homo sapiens), sequence (P17861 whole entry, looked up): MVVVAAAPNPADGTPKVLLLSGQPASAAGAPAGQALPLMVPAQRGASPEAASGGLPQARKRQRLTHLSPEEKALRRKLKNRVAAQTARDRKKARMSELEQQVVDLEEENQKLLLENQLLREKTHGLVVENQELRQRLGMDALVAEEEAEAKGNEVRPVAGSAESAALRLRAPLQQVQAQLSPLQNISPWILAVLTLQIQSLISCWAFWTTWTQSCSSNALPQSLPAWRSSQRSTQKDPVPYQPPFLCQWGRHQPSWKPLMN

Test [17] can be described thus: ATG_M_19_TRANS: Attagene TRANS-FACTORIAL HepG2 Assay for M19 Transcription Factor (Internal Marker) (AID 2282974; active = hit-call score of the fitted dose curve at least 0.9, where 1 is the maximum). The settings on record: HepG2 Attagene TRANS-FACTORIAL M19 internal marker reporter. In outline: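 Gain-of-signal in reporter mRNA, relative to DMSO, was scored from capillary electrophoresis fluorescence. HepG2 cells carried transiently transfected multiple reporter transcription units and were incubated with test chemicals for 24 h.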

For test [18], the target named is Steroid hormone receptor ERR1 (Homo sapiens) (UniProt P11474). The test is described as follows: ATG_ERRa_TRANS: Attagene TRANS-FACTORIAL HepG2 Assay for human Estrogen-Related Receptor alpha (ERRa) (AID 2282971; active = hit-call score of the fitted dose curve at least 0.9, where 1 is the maximum). The settings on record: HepG2 Attagene TRANS reporter, ERRa transactivation. In short, it runs like this:
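Reporter transcript induction was quantified by RT-PCR and capillary electrophoresis of FAM-labelled, HpaI-cut products after 24 h treatment of HepG2 cells carrying transiently transfected GAL4-UAS reporter units and an exogenous ERRa-Gal4 fusion; activity scored as increase over DMSO.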

Test [19] can be described thus: ATG_GAL4_TRANS: Attagene TRANS-FACTORIAL HepG2 Assay for GAL4 (Internal Marker) (AID 2282976; active = hit-call score of the fitted dose curve at least 0.9, where 1 is the maximum). The settings on record: HepG2 Attagene TRANS GAL4 internal marker reporter. In outline: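 First, HepG2 cells were transfected with reporter units under GAL4-UAS control. Next, they were treated with chemical for 24 h. Finally, RNA was reverse-transcribed, PCR-amplified, FAM-labelled and resolved by capillary electrophoresis, with induction scored against DMSO.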

Test [20] addresses Estrogen-related receptor gamma (Homo sapiens) (UniProt P62508). Briefly: ATG_ERRg_TRANS: Attagene TRANS-FACTORIAL HepG2 Assay for human Estrogen-Related Receptor gamma (ERRg) (AID 2282977; active = hit-call score of the fitted dose curve at least 0.9, where 1 is the maximum;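 note: hits increase reporter signal over DMSO so potencies reflect activators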). The settings on record: HepG2 Attagene TRANS reporter, ERRg transactivation. In outline:
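Readout: fluorescent reporter-mRNA fragments resolved by capillary electrophoresis after RT-PCR and HpaI cut. Cells: transiently transfected HepG2 carrying GAL4-UAS reporters driven by exogenous NR-Gal4 chimeras, dosed 24 h. Activity fitted upward relative to DMSO baseline.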

Signal transducer and activator of transcription 3 (Homo sapiens), sequence (P40763 whole entry, looked up): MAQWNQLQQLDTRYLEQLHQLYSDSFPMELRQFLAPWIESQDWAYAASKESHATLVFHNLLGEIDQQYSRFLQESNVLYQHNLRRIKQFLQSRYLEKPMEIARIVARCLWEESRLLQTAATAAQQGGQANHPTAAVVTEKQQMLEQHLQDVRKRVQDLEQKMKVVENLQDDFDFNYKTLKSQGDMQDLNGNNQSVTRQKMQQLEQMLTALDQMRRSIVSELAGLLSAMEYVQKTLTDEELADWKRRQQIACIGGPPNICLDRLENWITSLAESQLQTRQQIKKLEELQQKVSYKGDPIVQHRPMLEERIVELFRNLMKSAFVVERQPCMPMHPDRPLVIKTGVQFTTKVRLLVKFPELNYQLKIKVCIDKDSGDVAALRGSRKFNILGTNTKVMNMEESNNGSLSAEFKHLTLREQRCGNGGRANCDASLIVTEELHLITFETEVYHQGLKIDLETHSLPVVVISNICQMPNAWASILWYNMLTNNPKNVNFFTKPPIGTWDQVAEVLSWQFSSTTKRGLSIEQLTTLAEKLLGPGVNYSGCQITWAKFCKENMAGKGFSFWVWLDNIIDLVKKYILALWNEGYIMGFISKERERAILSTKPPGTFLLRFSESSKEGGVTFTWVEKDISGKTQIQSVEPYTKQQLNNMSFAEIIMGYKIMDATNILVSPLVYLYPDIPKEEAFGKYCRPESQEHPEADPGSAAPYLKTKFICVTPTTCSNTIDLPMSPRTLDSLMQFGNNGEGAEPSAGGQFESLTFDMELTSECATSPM
Transcription factor Sp1 (Homo sapiens), sequence (P08047 whole entry, looked up): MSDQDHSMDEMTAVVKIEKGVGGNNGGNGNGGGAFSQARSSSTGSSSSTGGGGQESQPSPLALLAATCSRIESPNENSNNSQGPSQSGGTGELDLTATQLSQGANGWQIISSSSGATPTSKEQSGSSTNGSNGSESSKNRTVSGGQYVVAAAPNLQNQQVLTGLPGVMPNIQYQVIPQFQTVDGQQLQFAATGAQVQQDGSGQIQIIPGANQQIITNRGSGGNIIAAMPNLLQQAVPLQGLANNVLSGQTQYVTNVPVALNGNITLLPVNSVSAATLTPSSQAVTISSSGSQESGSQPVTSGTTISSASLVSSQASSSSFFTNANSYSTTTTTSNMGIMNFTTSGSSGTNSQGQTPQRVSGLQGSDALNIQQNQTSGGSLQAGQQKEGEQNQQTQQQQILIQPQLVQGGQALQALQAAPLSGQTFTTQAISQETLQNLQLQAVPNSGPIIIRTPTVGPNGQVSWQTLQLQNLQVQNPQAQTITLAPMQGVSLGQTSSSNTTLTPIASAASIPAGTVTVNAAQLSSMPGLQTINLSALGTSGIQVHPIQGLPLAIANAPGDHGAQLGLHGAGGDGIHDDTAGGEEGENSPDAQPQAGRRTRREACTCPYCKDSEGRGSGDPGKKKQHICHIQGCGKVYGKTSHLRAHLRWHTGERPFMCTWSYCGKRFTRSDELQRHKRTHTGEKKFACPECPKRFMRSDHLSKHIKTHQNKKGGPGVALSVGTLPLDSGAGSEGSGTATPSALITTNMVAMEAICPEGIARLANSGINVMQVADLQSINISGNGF
Paired box protein Pax-6 (Homo sapiens), sequence (P26367 whole entry, looked up): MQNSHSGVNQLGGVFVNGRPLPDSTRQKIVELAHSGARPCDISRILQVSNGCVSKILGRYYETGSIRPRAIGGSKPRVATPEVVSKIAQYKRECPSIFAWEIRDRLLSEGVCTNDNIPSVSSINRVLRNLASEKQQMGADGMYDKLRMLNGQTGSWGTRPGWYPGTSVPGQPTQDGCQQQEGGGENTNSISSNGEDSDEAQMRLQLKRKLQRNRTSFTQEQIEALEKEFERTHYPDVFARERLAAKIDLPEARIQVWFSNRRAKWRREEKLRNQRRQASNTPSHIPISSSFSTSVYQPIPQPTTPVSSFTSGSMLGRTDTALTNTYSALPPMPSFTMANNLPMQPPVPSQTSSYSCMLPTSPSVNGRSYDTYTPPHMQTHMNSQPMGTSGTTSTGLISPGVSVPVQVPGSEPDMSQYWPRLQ
Nuclear receptor subfamily 1 group I member 3 (Homo sapiens), sequence (Q14994 whole entry, looked up, the tested form may be a part): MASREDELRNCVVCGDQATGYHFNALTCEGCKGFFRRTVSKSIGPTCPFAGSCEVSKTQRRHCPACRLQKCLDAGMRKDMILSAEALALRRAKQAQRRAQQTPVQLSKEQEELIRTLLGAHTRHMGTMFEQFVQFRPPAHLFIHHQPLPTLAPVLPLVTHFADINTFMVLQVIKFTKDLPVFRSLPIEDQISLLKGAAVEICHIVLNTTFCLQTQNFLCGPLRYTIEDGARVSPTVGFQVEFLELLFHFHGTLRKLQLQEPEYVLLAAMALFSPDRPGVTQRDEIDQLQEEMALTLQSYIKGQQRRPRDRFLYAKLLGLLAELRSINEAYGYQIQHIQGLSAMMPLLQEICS
Estrogen-related receptor gamma (Homo sapiens), sequence (P62508 whole entry, looked up, the tested form may be a part): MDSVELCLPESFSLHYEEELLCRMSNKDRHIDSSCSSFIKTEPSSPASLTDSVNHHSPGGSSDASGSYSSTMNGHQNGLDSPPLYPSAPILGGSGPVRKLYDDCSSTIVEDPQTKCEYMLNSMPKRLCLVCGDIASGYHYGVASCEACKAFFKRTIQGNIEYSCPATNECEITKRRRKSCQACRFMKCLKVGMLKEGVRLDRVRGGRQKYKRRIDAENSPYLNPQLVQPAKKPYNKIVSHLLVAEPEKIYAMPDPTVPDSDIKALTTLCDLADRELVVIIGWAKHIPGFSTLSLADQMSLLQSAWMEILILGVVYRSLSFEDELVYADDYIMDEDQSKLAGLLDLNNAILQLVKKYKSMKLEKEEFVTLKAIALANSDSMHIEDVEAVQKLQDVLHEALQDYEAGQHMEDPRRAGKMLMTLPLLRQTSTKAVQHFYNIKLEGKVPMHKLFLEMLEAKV
Steroid hormone receptor ERR1 (Homo sapiens), sequence (P11474 whole entry, looked up, the tested form may be a part): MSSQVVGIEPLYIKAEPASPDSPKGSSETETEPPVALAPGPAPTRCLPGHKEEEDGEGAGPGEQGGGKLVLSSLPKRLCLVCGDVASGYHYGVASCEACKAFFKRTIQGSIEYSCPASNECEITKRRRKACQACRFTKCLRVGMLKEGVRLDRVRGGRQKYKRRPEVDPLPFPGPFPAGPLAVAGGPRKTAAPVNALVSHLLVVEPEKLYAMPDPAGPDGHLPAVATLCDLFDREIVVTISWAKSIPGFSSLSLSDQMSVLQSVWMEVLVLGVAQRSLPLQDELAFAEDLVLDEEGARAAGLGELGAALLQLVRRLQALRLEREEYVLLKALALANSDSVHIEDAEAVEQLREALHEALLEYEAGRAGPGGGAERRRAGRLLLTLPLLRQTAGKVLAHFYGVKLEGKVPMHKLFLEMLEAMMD

Consider `FC(F)(F)C(=NOCC1OCCO1)c1ccc(Cl)cc1`, for which the call in test [1], in test [4], in [5], in [6], in test [7] and in test [8] was inactive. Also, the compound was classed as inactive in [9], in [10], in test [11], in [12], in test [13] and in [14]. The result in test [15], in test [16] and in test [17] was inactive. Moreover, the AC50 in [2] was 12.1 µM (active); in [3], 130 µM (active).

Consider `CO[Si](OC)(OC)c1ccccc1`, for which the call in [1], in test [2], in test [3], in test [4], in test [5] and in test [6] was inactive. The outcome in [7], in test [8], in test [9], in [10], in test [11] and in [12] was inactive. For the same compound, the call in test [13], in test [15], in test [18], in test [16] and in [17] was inactive.

`CCC(CO)CO`: the compound was called inactive in test [1], in test [2], in test [3], in [4], in test [5] and in test [6]. The compound was classed as inactive in test [7], in test [8], in test [9], in test [10], in test [11] and in test [12]. The outcome in [13], in test [15], in [16], in test [17] and in test [19] was inactive.

In the case of `CCOC(=O)c1ccccc1C(=C1C=C(Br)C(=O)C(Br)=C1)c1cc(Br)c(O)c(Br)c1`, the AC50 is 39.3 µM (active) in test [1]; 19.8 µM (active) in test [3]; 20.7 µM (active) in test [6]; 24.8 µM (active) in [10]; 25.9 µM (active) in [13]; 34.4 µM (active) in test [16]. The compound was called inactive in test [2], in [4], in test [5], in test [7], in test [8] and in test [9]. For the same compound, the result in test [11], in test [12] and in test [15] was inactive.

On to `O=c1[nH]nc(-c2ccc([N+](=O)[O-])o2)o1`, for which the compound was called inactive in [1], in [2], in test [3], in [4], in [5] and in [6]. In addition, the call in test [7], in test [8], in [9], in [10], in test [11] and in [12] was inactive. Also, the result in [13], in [14], in test [16], in test [17] and in test [20] was inactive.

Take `CCCCCc1ccc(Cl)cc1`: the compound was classed as inactive in [1], in test [2], in test [4], in test [5], in [7] and in test [8]. In addition, the compound was called inactive in test [9], in test [10], in test [11], in test [12], in [13] and in [15]. Further, the compound was classed as inactive in [16], in test [17] and in test [19]. Moreover, the AC50 was 25.9 µM (active) in test [3] and 177 µM (active) in [6].

Turning to `CCCCCCCCCCCCCCCC[n+]1ccccc1`, the compound was called inactive in test [1], in [2], in test [4], in test [5], in test [6] and in [7]. The call in [8], in test [9], in test [10], in test [11] and in test [16] was inactive. The AC50 in [3] was 8.82 µM (active); in test [12], 45.8 µM (active); in test [13], 3.87 µM (active).
